In PubChem BioAssay (NCI):
This is part of a sample that, as a whole, favours compounds with a hit. Of some 79,000 tested, about 15% had one in any assay. The source made the active and inactive calls. Rule as the data show it: active = growth inhibition above about 70%; inactive = the rest.

Legend:
[1] = NCI Yeast Anticancer Drug Screen. Data for the rad50 strain (AID 155);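 also: 0% = growth of vehicle-only cultures of the same strain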; settings: S. cerevisiae rad50 strain growth inhibition, stronger effect = higher value
In short: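 Vehicle-treated cultures provide the reference for the growth inhibition reported for compound-exposed, repair-deficient yeast.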

[2] = NCI Yeast Anticancer Drug Screen. Data for the mec2-1 strain (AID 157); settings: S. cerevisiae mec2-1 strain, stronger effect = higher value
In short: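 Using mec2-1 yeast: add compound, measure growth, express inhibition versus vehicle-treated cultures.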

[3] = NCI Yeast Anticancer Drug Screen. Data for the sgs1 mgt1 strain (AID 161);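 also: 0% = growth of cultures given vehicle only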; settings: S. cerevisiae sgs1 mgt1 strain, stronger effect = higher value
In short: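 Growth of a repair-deficient yeast mutant was monitored after compound treatment and expressed as inhibition relative to vehicle-treated cultures.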

[4] = NCI Yeast Anticancer Drug Screen. Data for the cln2 rad14 strain (AID 165);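 also: 0% = growth equal to vehicle treated cultures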; settings: S. cerevisiae cln2 rad14 strain, stronger effect = higher value
In short: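 Yeast strain cln2 rad14, bearing defects in cell cycle control and DNA repair, serves as the test system; values reflect growth inhibition compared with vehicle.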

[5] = NCI Yeast Anticancer Drug Screen. Data for the bub3 strain (AID 167); settings: S. cerevisiae bub3 mutant strain, stronger effect = higher value
In short: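 Mutant yeast screening strain plus compound; vehicle-treated cultures serve as the 0% inhibition reference.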

[6] = NCI Yeast Anticancer Drug Screen. Data for the mlh1 rad18 strain (AID 175); settings: S. cerevisiae mlh1 rad18 strain growth inhibition, stronger effect = higher value
In short: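 Steps: expose repair-defective yeast to compound; measure growth; express inhibition against vehicle-treated controls.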

[7] = at 5.0 µM (retest, dose inferred, filed as 0.5)
[8] = at 50.0 µM (retest, dose inferred, filed as 5.0)

Measured: growth inhibition

Cc1cccc(NC(=O)CCc2ccc(Cl)cc2)n1
inactive: [1]; [7] 2% | [1]; [8] 1% | [1]; at 50.0 µM 6.3% | [2]; [7] -17% | [2]; [8] -6% | [2]; at 50.0 µM 2.55% | [3]; [7] 2% | [3]; [8] 13% | [3]; at 50.0 µM 0.2% | [4]; [7] -6% | [4]; [8] -15% | [4]; at 50.0 µM 41.8% | [5]; [7] -1% | [5]; [8] 0% | [5]; at 50.0 µM 9.9% | [6]; [7] 8% | [6]; [8] -7% | [6]; at 50.0 µM -2.8%

COc1cc(C2c3cc4c(cc3OC3(O)C=C(C)OC(=O)C23)OCO4)cc(OC)c1OC (configuration not stated)
inactive: [1]; [7] 5% | [1]; [8] -5% | [1]; at 50.0 µM 12.1% | [2]; [7] 4% | [2]; [8] -4% | [2]; at 50.0 µM 30% | [3]; [7] 0% | [3]; [8] -22% | [3]; at 50.0 µM 13.4% | [4]; [7] 0% | [4]; [8] 5% | [4]; at 50.0 µM 9.5% | [5]; [7] -1% | [5]; [8] -3% | [6]; [7] 1% | [6]; [8] -10% | [6]; at 50.0 µM 29.9%
active: [5]; at 50.0 µM 92.3%

Cc1cc(Nc2ccc(N=Nc3ccc(O)c4ncccc34)cc2)nc(C)n1
inactive: [1]; [7] 1% | [1]; [8] 31% | [2]; [7] -4% | [2]; [8] 21% | [2]; at 50.0 µM 52.5% | [3]; [7] -2% | [3]; [8] 35% | [3]; at 50.0 µM 47.9% | [4]; [7] -41% | [4]; [8] 6% | [4]; at 50.0 µM 23% | [5]; [7] 5% | [5]; [8] 4% | [5]; at 50.0 µM 60.9% | [6]; [7] 0% | [6]; [8] 37%
active: [1]; at 50.0 µM 71.1% | [6]; at 50.0 µM 75.5%

CC(Br)Cc1ccc2c(c1)OCO2 (configuration not stated)
inactive: [1]; [7] 3% | [1]; [8] 0% | [1]; at 50.0 µM 1.15% | [2]; [7] 2% | [2]; [8] -2% | [2]; at 50.0 µM 44.5% | [3]; [7] 3% | [3]; [8] -3% | [3]; at 50.0 µM 19.8% | [4]; [7] 3% | [4]; [8] -1% | [4]; at 50.0 µM -3.8% | [5]; [7] -10% | [5]; [8] -14% | [5]; at 50.0 µM -28.5% | [6]; [7] -4% | [6]; [8] 1% | [6]; at 50.0 µM -12.4%

CCSC(=S)NC(=O)c1ccccc1
active: [3]; at 50.0 µM 76.5%
inactive: [1]; [7] -6% | [1]; [8] 27% | [1]; at 50.0 µM 60.2% | [2]; [7] 1% | [2]; [8] 20% | [2]; at 50.0 µM 21.4% | [3]; [7] -2% | [3]; [8] 30% | [4]; [7] -12% | [4]; [8] 28% | [4]; at 50.0 µM 38.1% | [5]; [7] -7% | [5]; [8] 44% | [5]; at 50.0 µM 17.2% | [6]; [7] -3% | [6]; [8] 32% | [6]; at 50.0 µM 36.9%

COc1cc(N=Nc2ccccc2)cc(/C=N/NC(N)=S)c1O
inactive: [1]; [7] -2% | [1]; [8] 46% | [2]; [7] 3% | [2]; [8] 59% | [2]; at 50.0 µM 67.2% | [3]; [7] 9% | [4]; [7] -9% | [4]; [8] 37% | [5]; [7] 1% | [5]; [8] 61% | [5]; at 50.0 µM 58.3% | [6]; [7] 4%
active: [1]; at 50.0 µM 73.8% | [3]; [8] 85% | [3]; at 50.0 µM 88.8% | [4]; at 50.0 µM 78.8% | [6]; [8] 73% | [6]; at 50.0 µM 90.8%

[N-]=[N+]=NC1=C(C(=O)c2ccccc2)C(=O)c2cccc3cccc1c23
inactive: [1]; [7] 13% | [1]; [8] 18% | [1]; at 50.0 µM 32.7% | [2]; [7] 6% | [2]; [8] 27% | [2]; at 50.0 µM 20.4% | [3]; [7] 18% | [3]; [8] 30% | [3]; at 50.0 µM 37% | [4]; [7] 6% | [4]; [8] 17% | [4]; at 50.0 µM 35.2% | [5]; [7] 8% | [5]; [8] 40% | [5]; at 50.0 µM 25.4% | [6]; [7] 4% | [6]; [8] 29%
active: [6]; at 50.0 µM 70%

CN(C)C(=O)N(C)/N=C/c1ccc([N+](=O)[O-])o1
inactive: [1]; [7] 10% | [1]; [8] 56% | [2]; [7] 1% | [2]; [8] 21% | [2]; at 50.0 µM 53.5% | [3]; [7] 8% | [3]; [8] 68% | [4]; [7] 4% | [4]; [8] 30% | [4]; at 50.0 µM 42.2% | [5]; [7] 5% | [5]; [8] 42% | [5]; at 50.0 µM 40% | [6]; [7] 21% | [6]; [8] 68%
active: [1]; at 50.0 µM 80.3% | [3]; at 50.0 µM 90.8% | [6]; at 50.0 µM 89.5%

Oc1c(Br)ccc2cccnc12
active: [1]; [8] 99% | [1]; at 50.0 µM 87.2% | [2]; [8] 99% | [2]; at 50.0 µM 91.2% | [3]; [8] 99% | [3]; at 50.0 µM 83.8% | [4]; [8] 98% | [4]; at 50.0 µM 88.6% | [5]; [8] 99% | [5]; at 50.0 µM 88.5% | [6]; [8] 98% | [6]; at 50.0 µM 82.3%
inactive: [1]; [7] 26% | [2]; [7] 23% | [3]; [7] 4% | [4]; [7] 0% | [5]; [7] 1% | [6]; [7] 1%
